For orientation: inhibition means the drop in the measured response relative to a control, in per cent.

Screen size: about 190,000 compounds; about 1,300 (0.68%) were called active. Many of the other results were omitted from the sample, so actives are more common in it than they were. A number with no mark means an inactive call. Rule as the data show it: active = inhibition above about 50%; inactive = the rest.

For this experiment, the target named is Mannose-6-phosphate isomerase (Homo sapiens) (UniProt P34949). Put plainly: human PMI inhibitors, high substrate, primary screen, biochemical, fluorescence intensity, high mannose 6-phosphate (AID 1220). The note with it: recombinant PMI enzyme, coupled fluorescence intensity; at 20 µM; stronger effect = higher value.
Mannose-6-phosphate isomerase (Homo sapiens), sequence (P34949 whole entry, looked up): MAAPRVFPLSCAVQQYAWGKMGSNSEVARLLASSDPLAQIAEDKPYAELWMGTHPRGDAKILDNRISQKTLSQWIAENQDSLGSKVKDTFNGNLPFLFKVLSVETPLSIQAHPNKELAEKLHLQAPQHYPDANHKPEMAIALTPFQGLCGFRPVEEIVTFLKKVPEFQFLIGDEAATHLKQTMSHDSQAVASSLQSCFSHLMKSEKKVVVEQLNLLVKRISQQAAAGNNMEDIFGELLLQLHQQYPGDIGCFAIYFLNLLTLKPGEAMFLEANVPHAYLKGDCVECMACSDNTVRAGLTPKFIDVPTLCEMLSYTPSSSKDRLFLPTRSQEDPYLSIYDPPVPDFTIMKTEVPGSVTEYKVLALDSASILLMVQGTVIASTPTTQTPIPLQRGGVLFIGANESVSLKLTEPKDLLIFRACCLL
For `CCN1C=CC2=C(C#N)C(N)C(C#N)(C#N)C(c3ccccc3C(F)(F)F)C2C1` (stereo not drawn), the inhibition was 5.1%.

Turning to `COc1ccc(NC(=O)c2sccc2C)cn1`, the inhibition is 12.5%.

In the case of `Cc1ccc(NC(=O)CSc2nnc(C(F)(F)F)n2C)cc1[N+](=O)[O-]`, the inhibition was 2.1%.

Turning to `CCOC(=O)C(NC(=O)Nc1ccc(O)cc1)(c1ccccc1)C(F)(F)F` (stereo not drawn), the inhibition is 50.4% (active).

As to `CN(C)C(=O)c1ccc2c(c1[N+](=O)[O-])C(=O)c1ccccc1C2=O`, the inhibition is -16.2%.

With `COCCn1c(C)cc(C(=O)COc2cccnc2[N+](=O)[O-])c1C`, the inhibition was 59.4% (active).

With `CCOc1ccccc1N1CC(C(=O)Nc2ccc3c(c2)OCCO3)CC1=O` (stereo not drawn), the inhibition is 1.4%.

Regarding `CCOC(=O)c1cn2ccc(C)cc2n1`, the inhibition was 10%.

In the case of `CC(=O)Nc1ccc(C(=O)n2nc(C)cc2C)cc1`, the inhibition is -3.3%.

For the molecule `Cc1ccc(NC(=O)C2CCCN2C(=O)NC2CCCCC2)cc1` (stereo not drawn), the inhibition is 7.7%.

As to `O=[N+]([O-])c1ccc(N2CCN(CCO)CC2)c2ncccc12`, the inhibition was 65% (active).

Regarding `O=C(Nc1ccc2[nH]c(=O)[nH]c2c1)Nc1ccc(F)cc1F`, the inhibition is 55.8% (active).

`FC(F)(F)c1ccc(N2CCOCC2)c(NC2=NCCCCC2)c1`: the inhibition was 2.9%.

In the case of `CCOc1ccccc1N(CC(=O)NC1CCCCC1)C(=O)c1nsc(Cl)c1Cl`, the inhibition was 8.5%.

Regarding `CCOC(=O)c1c(-c2cccc([N+](=O)[O-])c2)csc1N`, the inhibition is 50.3% (active).

As for `O=c1c2ccccc2ncn1CCOc1ccccc1[N+](=O)[O-]`, the inhibition is -2.8%.

Turning to `Oc1ccc(/C=N/NC(=S)Nc2cccnc2)c(O)c1`, the inhibition is -11.9%.

Regarding `COCCN(CCOC)c1nc(N)c2c(N)nc3c(c2c1C#N)CC(=O)N3Cc1ccc(Cl)cc1`, the inhibition is 25.1%.

In the case of `CN(CCC#N)C(=O)COc1ccc(Br)cc1Cl`, the inhibition was -5.3%.

As to `Cc1c(C(=O)OCC(=O)Nc2ccc3c(c2)OCO3)cccc1[N+](=O)[O-]`, the inhibition is 16.9%.

For `CCn1c2ccccc2c2cc(NC(=S)N3CCOCC3)ccc21`, the inhibition was 3%.

As for `Cc1ccc(Oc2nc(-c3cccnc3)nc3ccccc23)c([N+](=O)[O-])n1`, the inhibition was 8.5%.

`CC1CN(c2nc3ccccc3cc2-c2ccccc2)CC(C)O1` (stereo not drawn): the inhibition was 5.7%.

With `CC(=O)N1CCN(CC(=O)Nc2cc(S(=O)(=O)N3CCOCC3)ccc2C)CC1`, the inhibition is 2%.

In the case of `Cc1c(C(=O)Oc2cccc3cccnc23)cccc1[N+](=O)[O-]`, the inhibition was 36.1%.

Consider `COc1ccc(C2CC(=O)N3CN(Cc4ccco4)CSC3=C2C#N)cc1` (stereo not drawn), for which the inhibition was 73.2% (active).

On to `Cc1cc(C)cc(NC(=S)/C(=C(\[O-])c2ccc(Cl)s2)[n+]2cccc(C)c2)c1`, for which the inhibition is 51.9% (active).

Turning to `CCCc1cc(C(=O)Cc2ccc(C(=O)OCC)o2)c(O)cc1O`, the inhibition is -51.6%.

As to `CN1C(=S)N(c2ccccc2)C(=O)/C1=C/c1ccco1`, the inhibition is -16.2%.

As to `COC(=O)c1ccccc1NC(=O)N[C@@H](C)C(=O)OC`, the inhibition is -13.4%.

In the case of `COc1ccc(OCC(=O)N2CCN(c3cccc(C(F)(F)F)c3)CC2)cc1`, the inhibition was 15.4%.

Take `COC(=O)c1cc(=O)n(Cc2cccs2)c(=Nc2ccc(F)cc2)s1`: the inhibition is -2%.

Consider `Cc1ccc(S(=O)(=O)ON=C2CCN(S(=O)(=O)c3ccccc3)CC2)cc1`, for which the inhibition is -1%.

On to `COCCCNC(=O)Cn1cnc2sc(C)c(S(=O)(=O)N3CCN(c4ncccn4)CC3)c2c1=O`, for which the inhibition is 9.4%.

For `Cc1cc(C)nc(N/N=C/c2ccc(N3CCOCC3)cc2)n1`, the inhibition was 4.7%.

With `C/C(=N/OCc1ccc(Br)cc1)c1ccccn1`, the inhibition was 1.2%.

Consider `COc1ccc(/C=N/S(=O)(=O)CCc2ccccc2)c(OC)c1`, for which the inhibition was 7.5%.

With `O=[N+]([O-])c1ccccc1S(=O)(=O)N1CCN(Cc2ccc3c(c2)OCO3)CC1`, the inhibition was -3.6%.

As to `COc1ccc(OCC(=O)Nc2cccc3ncccc23)cc1`, the inhibition was 3.4%.

With `CCCC(=O)NC(c1cccs1)c1cc([N+](=O)[O-])c2cccnc2c1O` (stereo not drawn), the inhibition was 55.7% (active).

On to `NC(=O)c1ccc(C(=O)c2ccc([N+](=O)[O-])cc2)cc1`, for which the inhibition is -7.6%.

Regarding `Fc1ccc2nc(N3CCOCC3)sc2c1`, the inhibition is -5.9%.

As for `O=C1CCCC2=C1C(c1ccc(O)c(O)c1)c1c(ccc3ncccc13)N2` (stereo not drawn), the inhibition is 52.9% (active).

On to `C=CCn1c(SCC(=O)Nc2ccc3c(c2)OCO3)nnc1-c1ccccc1`, for which the inhibition is 25.6%.

Consider `O=c1nc2s/c(=C\c3ccc(-c4ccccc4[N+](=O)[O-])o3)c(=O)n2nc1-c1ccccc1`, for which the inhibition was 50.5% (active).

In the case of `CCCOc1ccc(S(=O)(=O)n2cc(Br)c(=O)[nH]c2=O)cc1`, the inhibition was -4.8%.

Consider `CC(C)OC(=O)CSc1nnc2c(n1)[nH]c1ccc(F)cc12`, for which the inhibition was -5.2%.

For the molecule `Cc1nc(N)sc1-c1csc(N(C)c2ccc(O)cc2)n1`, the inhibition is 56.3% (active).

Consider `N#Cc1cccc(N=Cc2c(O)ccc3ccccc23)c1`, for which the inhibition is 64.6% (active).

With `O=C(O)C1=C[C@@H](c2ccccc2)C[C@@H](OCc2ccc(CO)cc2)O1`, the inhibition is -9.3%.

Take `O=C(O)CCc1c(C(=O)O)[nH]c2ccccc12`: the inhibition was -4.7%.

Turning to `Cc1nnc(SCc2ccc(F)cc2)n1NC/C=C/c1ccccc1`, the inhibition is 9.2%.

Regarding `C=CCn1c(COc2ccc(Cl)cc2)nnc1SCC(=O)NCC(=O)OCC`, the inhibition was -3.6%.

As for `Oc1c(Br)cc2oc3c(c2c1CNCc1ccccc1)CCCC3`, the inhibition is 2.3%.

On to `O=C(O)C1=C[C@@H](c2ccc3c(c2)OCO3)C[C@@H](OCCCCO)O1`, for which the inhibition was 4%.

As for `COc1ccc(NC(=O)CCC(=O)OCc2ccc(C(=O)Oc3ccc(Cl)cc3)cc2)cc1`, the inhibition is -5.2%.

Consider `C/C(CC(=O)Nc1cccc(Cl)c1Cl)=N\NC(=O)c1ccccc1Br`, for which the inhibition was 50.8% (active).

Consider `O=C1CC(=O)N(CCc2ccccc2)C(=O)N1CCc1ccccc1`, for which the inhibition is 7.8%.

Turning to `CCCC[n+]1ccn(C2=C([O-])c3ccccc3C(=O)/C2=N\S(=O)(=O)c2ccccc2)c1`, the inhibition was 46.3%.

Regarding `CCOC(=O)c1cc2occc2n1CC(=O)Nc1ccc(OC)cc1OC`, the inhibition was 9%.

As for `COc1cccc(OCC(=O)NNC(=S)Nc2ccc(Cl)cc2Cl)c1`, the inhibition was 3.7%.

As for `Cc1c(NC(=O)C2CCCO2)cccc1[N+](=O)[O-]` (stereo not drawn), the inhibition is 0.2%.

With `O=c1cc(-c2ccccc2)c2ccccc2[nH]1`, the inhibition was 10%.

Regarding `O=c1c2[nH]c3ccccc3c2ncn1Cc1ccccn1`, the inhibition is 1.8%.

For the molecule `NC1=Nc2cccc3cccc1c23`, the inhibition was 60% (active).

With `Cc1[nH][nH]c(=O)c1C(c1c(C)[nH][nH]c1=O)c1cn(C)c2ccccc12`, the inhibition was 54.8% (active).

With `CSc1ccc(C2C(C#N)=C(N)N(c3ccccc3)C3=C2C(=O)CCC3)cc1` (stereo not drawn), the inhibition was 29.9%.

Turning to `CC(=O)N(C)C1=C(O)c2ccccc2C(=O)C1=O`, the inhibition is 19.6%.

The values are drawn from PubChem BioAssay AID1220 (Sanford-Burnham Center for Chemical Genomics, 2008).
